Screening data from PubChem BioAssay.
D2 antagonist: HTS Assay for Allosteric Antagonists of the Human D2 Dopamine Receptor: Primary Screen for Antagonists; D(2) dopamine receptor (Homo sapiens), P14416; HEK293 TREx D2 cells, calcium flux, dopamine EC80; inhibition, % at 10 µM; 340,000 compounds, 2% hits; AID 485344, 2010; in the data active = inhibition above about 30%; inactive = below that, where a call was filed
Target sequence (P14416 whole entry, looked up): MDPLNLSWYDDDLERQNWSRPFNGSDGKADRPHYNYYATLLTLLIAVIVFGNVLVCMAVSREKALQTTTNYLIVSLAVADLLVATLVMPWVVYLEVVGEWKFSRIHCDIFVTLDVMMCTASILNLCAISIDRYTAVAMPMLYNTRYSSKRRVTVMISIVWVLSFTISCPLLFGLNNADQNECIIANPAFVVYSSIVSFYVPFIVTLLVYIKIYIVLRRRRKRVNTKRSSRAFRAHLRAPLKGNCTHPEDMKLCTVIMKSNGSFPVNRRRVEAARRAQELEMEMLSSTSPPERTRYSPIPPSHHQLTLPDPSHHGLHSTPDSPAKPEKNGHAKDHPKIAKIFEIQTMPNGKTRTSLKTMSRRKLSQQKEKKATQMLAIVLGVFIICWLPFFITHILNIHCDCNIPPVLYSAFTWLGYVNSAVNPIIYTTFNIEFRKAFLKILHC
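Calcium mobilization kinetics were recorded at 1 s intervals in tetracycline-induced HEK293 T-REx D2 cells, first for 180 s after compound addition and then 180 s after EC80 dopamine.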
D2 ag-1: Beta-Arrestin HTS for Positive Allosteric Modulators of the Human D2 Dopamine Receptor: Agonists; activation, % (concentration not given with the values); 360,000 compounds, 0.084% hits; DiscoveRx PathHunter D2 beta-arrestin, luminescence, 90 min; 100% = 57 uM dopamine signal; D(2) dopamine receptor (Homo sapiens), P14416; in the data active = activation above about 40%; inconclusive = between about 15% and that limit
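DiscoveRx PathHunter D2 beta-arrestin cells (2,100/well) attached overnight, then compound-stimulated 90 min at 37 C in HBSS/10 mM HEPES/0.1% Tween-20 buffer; beta-galactosidase complementation read by luminescence after 1 h at ambient temperature. Dopamine 57 uM final (EC100) as control.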
D2 PAM-1: Beta-Arrestin HTS for Positive Allosteric Modulators of the Human D2 Dopamine Receptor: Potentiators; DiscoveRx D2 beta-arrestin cells, luminescence, 90 min; 100% = 57 uM dopamine signal; potentiation, % (concentration not given with the values); 360,000 compounds, 0.23% hits; AID 624464, 2012; in the data active = potentiation above about 50%; inconclusive = mostly about 30% to 49%
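D2 cells co-treated with compound plus 50 nM dopamine (EC20) for 90 min at 37 deg C to detect potentiation. Beta-arrestin recruitment was read as enzyme-fragment luminescence after 1 h at ambient temperature. Full response was set by 57 uM dopamine.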
D2 ag-2: HTS Assay for Allosteric Agonists of the Human D2 Dopamine Receptor: Primary Screen for Agonists | D(2) dopamine receptor (Homo sapiens), P14416 | HEK293 T-REx D2 cells, calcium flux agonist mode | activation, % at 2 µM | 340,000 compounds, 0.53% hits;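 active = activation over 3 SD above normal in the single-dose calcium agonist read, cut at about 30% in these data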
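HEK293 Trex D2 cells, tetracycline-induced, o/n 30 C 5% CO2; no-wash Ca dye, RT 30–90 min; 10-cycle baseline, 23 nl cpd added, kinetic Ca read 180 s; agonist hits = positive Ca response.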
D2 PAM-2: HTS Assay for Positive Allosteric Modulators of the Human D2 Dopamine Receptor: Primary Screen for Potentiators | potentiation, % at 10 µM | HEK293 T-REx D2, calcium flux, EC20 dopamine potentiation | 340,000 compounds, 0.34% hits | D(2) dopamine receptor (Homo sapiens), P14416;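 active = potentiation over 3 SD above the plate norm, cut at about 30% in these data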
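Calcium flux readout, no-wash dye, 1 read/s. Inducible HEK293 Trex D2 line, overnight 30 C. Compound alone 180 s (agonist flags), then EC20 dopamine, another 180 s to score potentiation.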
Large screens that a line does not name were inactive. This is a sample that favours compounds with a hit; in the whole collection about 2.4% have one here.

N/C(=N/OC(=O)c1cccc([N+](=O)[O-])c1)c1cccc([N+](=O)[O-])c1	D2 ag-1 inconclusive, D2 PAM-1 inconclusive
CCN1CCN(CCCN(Cc2ccco2)C(=S)Nc2cc(Cl)ccc2C)CC1	D2 antagonist 42
COc1ccc(SCCN2CC[C@@H](C)CCC2=O)cc1	none
CCc1ccc(CNC(=O)c2ccc3c(c2)nc2n3CCOC2)cc1	none (no result: D2 antagonist, D2 ag-1, D2 PAM-1, D2 ag-2)
O=S1(=O)C=CC(Sc2nc3ccccc3[nH]2)C1 (centres undefined)	none
COc1ccc(CC(C)N2CCN(c3cccc(C(F)(F)F)c3)CC2)cc1OC (centres undefined)	D2 antagonist 74
CC(C)(C)OC(=O)N1CCC(c2c(C(=O)NCc3cccc(Cl)c3)cnn2-c2ccc(F)cc2)CC1	none (no result: D2 antagonist, D2 ag-1, D2 PAM-1)
CC1Cc2cc(S(=O)(=O)CCC(=O)Nc3ccc(F)cc3Cl)ccc2N1C(=O)C1CC1 (centres undefined)	none (no result: D2 antagonist, D2 ag-1, D2 PAM-1, D2 ag-2)
Cc1ccc(C(c2sc3nc(C)nn3c2O)N2CCN(C(=O)c3ccco3)CC2)cc1 (centres undefined)	none
Cn1c(=O)c2c(nc(OCc3cccnc3)n2Cc2c(F)cccc2Cl)n(C)c1=O	D2 antagonist 43 (no result: D2 PAM-2)
OC1(c2ccc(Br)cc2)CCN(Cc2cccc(Br)c2)CC1	D2 antagonist 102.8
COCCn1c(C)cc(C(=O)COC(=O)c2ccc[nH]c2=O)c1C	D2 antagonist 62
O=C(O)CC(NC(=O)Cc1ccc(Cl)cc1)c1ccco1 (centres undefined)	D2 PAM-2 39
CCN(CC)CCn1c(NCc2cc(OC)ccc2OC)nc2ccccc21	none
COc1cc(Cl)c(C)cc1NC(=O)C1CCCN(c2ncnc3onc(-c4ccc(F)cc4)c23)C1 (centres undefined)	none (no result: D2 antagonist, D2 ag-1, D2 PAM-1)
CN1CCN(c2ccccc2/C=C2/C(=O)Nc3ccccc32)CC1	D2 antagonist 37
COc1ccc(CN2CCCC(C(=O)Nc3cccc(-n4cccn4)c3)C2)cc1 (centres undefined)	D2 antagonist 79
COc1ccc(NC(=O)c2nn(C)c3c2CS(=O)(=O)c2ccccc2-3)cc1	D2 PAM-2 37
CN(C(=O)CSc1nc2ccc(NC(=O)c3ccc(F)cc3)cc2s1)c1ccccc1	none (no result: D2 antagonist, D2 ag-1, D2 PAM-1)
O=C(CN1CCCCC1)N1CCN(c2ccccc2)CC1	none
COc1cc(OC)cc(N(C(=O)c2snc(C(N)=O)c2N)C(C(=O)NCC2CCCO2)c2ccc(C)o2)c1 (centres undefined)	D2 PAM-2 35 (no result: D2 ag-1, D2 PAM-1)
Cc1cc2nnc(SCC(=O)N3CCCCC3)n2c(N)n1	none
CN1C(=O)/C(=C\c2ccc(OC(=O)c3ccco3)cc2)SC1=S	D2 antagonist 48.1
COc1ccc(Cl)cc1NC(=O)c1cc(C)nc2c1c(C)nn2-c1ccccc1	none (no result: D2 antagonist, D2 ag-1, D2 PAM-1)
O=C1NCCN1Cc1ccc(Cl)cc1	D2 PAM-2 49
Clc1cc(Br)ccc1OCCn1ccnc1	none
COc1ccccc1N1CCN(CC(O)COc2c(OC)cccc2OC)CC1 (centres undefined)	D2 antagonist 123
Cc1coc2c(C)c3oc(=O)c(CCC(=O)N4CCC(C(=O)NCCCC(=O)O)(c5ccccc5)CC4)c(C)c3cc12	D2 PAM-2 41.4
CCc1ccc(CCC(=O)Nc2ccc(Cl)cc2)o1	D2 antagonist 41.5
CCOc1ccc(NC(=O)Cn2cc(C(=O)c3ccc(OCC)cc3)c(=O)c3cc4c(cc32)OCCO4)cc1	none (no result: D2 antagonist, D2 ag-1, D2 PAM-1)
OC1CCN(Cc2ccc3ccccc3c2)CC1	D2 antagonist 46
CCC(C)(C)NC(=O)c1ccc2c(c1)S(=O)(=O)c1ccccc1C2=O	D2 PAM-1 71
Cc1[nH]n(-c2ccccc2)c(=O)c1/C=N/N(C)c1ccccc1	D2 PAM-1 74
O=C1CC(N2CCC(c3nc4ccccc4s3)CC2)C(=O)N1 (centres undefined)	D2 antagonist 33 (no result: D2 PAM-2)
COc1ccc([N+](=O)[O-])cc1NC(=S)NC(NC(C)=O)C(Cl)(Cl)Cl (centres undefined)	none
CCOc1ccccc1/C=C/c1onc(C)c1S(=O)(=O)N1CCC(C(=O)N(CC)CC)CC1	D2 antagonist 56.4
CCOC(=O)c1c(C)[nH]c(N=Nc2ccc(C)cc2)c1C	none
COc1ccc(CCNc2ncnc3c2nnn3C)cc1	none (no result: D2 antagonist, D2 ag-1, D2 PAM-1)
COc1ccccc1-c1cc(C(=O)NC(C)c2ccccc2)no1 (centres undefined)	D2 antagonist 61
CC1CCN(Cc2c(C(=O)N/N=C/c3cc(Cl)ccc3O)nnn2-c2nonc2N)CC1	D2 PAM-2 30
CN1c2ccccc2-c2nc(SCC(=O)Nc3ccccc3C(F)(F)F)ncc2S1(=O)=O	none (no result: D2 antagonist, D2 ag-1, D2 PAM-1)
CN(CCC(=O)Nc1ccc(Cl)cc1)Cc1ccccc1	D2 antagonist 45.2
CC1(C)Nc2ccc(O)cc2-c2c1ssc2=S	D2 antagonist 36
COc1cc(O)c(C(CCN2CCN(c3ccccc3)CC2)c2ccc(N(C)C)cc2)c(OC)c1 (centres undefined)	D2 antagonist 32
CC1CCN(CCc2nc3cc(NS(=O)(=O)c4ccc(F)cc4)ccc3n2C)CC1	D2 antagonist 35.6 (no result: D2 PAM-2)
CC(C)Oc1ccc(CNC(=O)c2ccc3nc(C(C)C)oc3c2)cc1	none (no result: D2 antagonist, D2 ag-1, D2 PAM-1)
COC(=O)c1cc2occc2n1Cc1ccc(F)cc1Cl	none (no result: D2 antagonist, D2 ag-1, D2 PAM-1)
O=C(NCCCN1CCN(c2cccc(Cl)c2)CC1)C1(S(=O)(=O)c2ccc(Cl)cc2)CC1	D2 antagonist 35
CC(=O)Nc1cc(-c2ccccc2)ccc1O	none
CCOC(=O)c1cccc(NC(=O)COc2ccc([N+](=O)[O-])cc2)c1	none (no result: D2 antagonist, D2 ag-2, D2 PAM-2)
CCC(Sc1nc(-c2ccccc2)[nH]c1S(=O)(=O)c1ccc(C)cc1)C(=O)O (centres undefined)	none (no result: D2 antagonist, D2 ag-1, D2 PAM-1)
Cc1ccc(C)c(N(CC(=O)NC2CCCC2)C(=O)CCC(=O)Nc2cc(C)on2)c1	D2 antagonist 36
COc1ccccc1N1CCN(CC(O)COCCOc2ccc(Br)cc2)CC1 (centres undefined)	D2 antagonist 78
